Data: PubChem BioAssay (EPA / NIEHS)
Records with an inconclusive call do not appear. Active and inactive are the calls of the source. The calls were made as follows, unless noted: active = hit-call score of the fitted dose curve at least 0.9, where 1 is the maximum; inactive = score below 0.9.

What was measured:
[1] = CCTE_Mundy_HCI_Cortical_NOG_NeuriteCount: CCTE's Neurite Outgrowth Assay in rat cortical cells for Neurite Count, Mundy Lab (AID 2284212);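 also: cells fixed about two days after chemical exposure began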
Method in brief: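 Neurite number per cell from high-content imaging of betaIII-tubulin immunostaining, with Hoechst nuclear counterstain.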

[2] = CCTE_Mundy_HCI_Cortical_Synap_Neur_Matur_NeuriteLength: CCTE's Synaptogenesis and Neurite Maturation Assay in rat cortical cells for Neurite Length, Mundy Lab (AID 2284214)
Method in brief: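 Rat primary cortical cultures, AraC added DIV 5, dosed DIV 7 through DIV 12 […]. Fixed, MAP2/synaptophysin immunostained with Hoechst; neurite length by high-content imaging, fitted in positive direction versus DMSO.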

[3] = CCTE_Mundy_HCI_Cortical_Synap_Neur_Matur_NeuriteSpotCountPerNeuron: CCTE's Synaptogenesis and Neurite Maturation Assay in rat cortical cells for Neurite Spot Count per Neuron Count, Mundy Lab (AID 2284215)
Method in brief: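 Developing rat cortical neurons, with glia suppressed by AraC, are exposed to chemicals from DIV 7 to DIV 12. Automated fluorescence imaging of MAP2-labelled neurites and synaptophysin puncta yields a count per neuron, normalised against DMSO wells.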

[4] = CCTE_Mundy_HCI_Cortical_Synap_Neur_Matur_SynapseCount: CCTE's Synaptogenesis and Neurite Maturation Assay in rat cortical cells for Synapse Count, Mundy Lab (AID 2284218)
Method in brief: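 Rat primary cortical cultures, AraC at DIV 5, chemical dosing DIV 7 to DIV 12 (288.33 h). Fixed cells stained for MAP2, synaptophysin and Hoechst; synapses per neuron counted by high-content imaging, loss of signal versus DMSO.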

[5] = CCTE_Mundy_HCI_Cortical_Synap_Neur_Matur_NeuriteCount: CCTE's Synaptogenesis and Neurite Maturation Assay in rat cortical cells for Neurite Count, Mundy Lab (AID 2284222)
Method in brief: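 Rat primary cortical cells; AraC added at DIV 5, chemicals dosed with media change at DIV 7 through DIV 12. MAP2/synaptophysin/Hoechst immunostaining, high-content imaging of neurite number; fitted relative to DMSO.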

[6] = CCTE_Mundy_HCI_Cortical_Synap_Neur_Matur_CellBodySpotCount: CCTE's Synaptogenesis and Neurite Maturation Assay in rat cortical cells for Cell Body Spot Count, Mundy Lab (AID 2284223)
Method in brief: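 Chemicals were applied to AraC-treated rat primary cortical cells at DIV 7 and measured at DIV 12. Fixed cells were labelled for MAP2, synaptophysin and nuclei, and high-content imaging gave cell body synaptophysin spot counts per neuron relative to DMSO.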

[7] = CCTE_Mundy_HCI_hNP1_Pro_ResponderAvgInten: CCTE's Proliferation Assay in human neuroprogenitor cells, Mundy Lab (AID 2284224; active = hit-call score of the fitted dose curve at least 0.9, where 1 is the maximum;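 also: human neural progenitor cells hNP1 derived from WA09 embryonic stem cells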)
Method in brief: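 Proliferation read as average intensity of BrdU-positive cells, imaged at 26.25 h post-dosing: chemical exposure started after 40–44 h culture, BrdU during final 4 h, paraformaldehyde fixation. Positive-direction fit relative to DMSO.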

[8] = UKN2_HCS_IMR90_cell_viability: Viability Assessment in the University of Konstanz (UKN) Leist Lab Neural Crest Cell Migration Assay in human induced IMR90 Pluripotent Stem Cells (UKN2) (AID 2284233);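 also: viability of neural crest cells differentiated from IMR90 iPSC measured by calcein-AM fluorescence imaging; cells exposed to compound for 24 h after a 24 h migration phase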
Method in brief: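 Neural crest cells derived from IMR90 iPSC migrate into a stopper-free zone for 24 h in EGF/FGF medium, then are exposed to compound for 24 h. Viability assessed by calcein-AM and Hoechst staining with high-content imaging, fitted bidirectionally versus DMSO.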

[9] = CCTE_Mundy_HCI_Cortical_NOG_NeuronCount: CCTE's Neurite Outgrowth Assay in rat cortical cells for Neuron Count, Mundy Lab (AID 2284236; active = hit-call score of the fitted dose curve at least 0.9, where 1 is the maximum;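 also: neurons counted by imaging betaIII-tubulin and Hoechst stained cortical cells; cells exposed to compound for about 48 hours before fixation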)
Method in brief: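 Read-out: neuron number by high-content imaging of betaIII-tubulin (Alexa Fluor-488) and Hoechst-labelled rat primary cortical cells.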

[10] = CCTE_Mundy_HCI_Cortical_NOG_BPCount: CCTE's Neurite Outgrowth Assay in rat cortical cells for Branch Point Count, Mundy Lab (AID 2284237);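 also: branch points counted about two days after chemical exposure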
Method in brief: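 Measured 50.33 h after dosing, this morphology endpoint uses rat primary cortical cultures labelled for betaIII-tubulin. Branch points are quantified by high-content imaging, with DMSO as negative control and baseline.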

[11] = CCTE_Mundy_HCI_hNP1_Casp3_7: CCTE's Caspase-Glo 3/7 Assay in human neuroprogenitor cells for Apoptosis, Mundy Lab (AID 2284240)
Method in brief: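 Luminescent caspase-3/7 readout, 26.5 h post-dose, in human neural progenitor cells from WA09 embryonic stem cells. Cells grew 40–44 h at 37 °C, 5% CO2 before chemical addition. Activity analysed as signal increase over DMSO baseline.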

[12] = CCTE_Mundy_HCI_hNP1_CellTiter: CCTE's Cell Titer-Glo 2 Assay in human neuroprogenitor cells for Viability, Mundy Lab (AID 2284241; active = hit-call score of the fitted dose curve at least 0.9, where 1 is the maximum)
Method in brief: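 Viability read as luminescent ATP content (CellTiter-Glo, 30 min room temperature) twenty-four hours after dosing, relative to DMSO. Cells: WA09-derived hNP1 neuroprogenitors on poly-L-ornithine/laminin, plated 40 to 44 hours before chemical.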

[13] = CCTE_Mundy_HCI_Cortical_Synap_Neur_Matur_NeuronCount: CCTE's Synaptogenesis and Neurite Maturation Assay in rat cortical cells for Neuron Count, Mundy Lab (AID 2284242; active = hit-call score of the fitted dose curve at least 0.9, where 1 is the maximum;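 also: hits reduce neuron count versus DMSO baseline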)
Method in brief: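 Rat primary cortical cells, AraC added at DIV 5, dosed with media change from DIV 7 to DIV 12. Fixed, Hoechst-stained and immunolabelled for MAP2 and synaptophysin; neuron number counted by high-content imaging, loss fitted versus DMSO.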

[14] = IUF_NPC2c_oligodendrocyte_migration_120hr: Leibniz Research Institute for Environmental Medicine (IUF) 120-hour Neural Progenitor Cell Migration Assay for Oligodendrocyte Migration (NPC2c) (AID 2284297);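 also: O4-positive oligodendrocyte migration distance divided by radial glia migration distance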
Method in brief: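 Using fetal brain neural progenitor spheres differentiating in N2 medium at 37C, compounds were present for 120 h. Oligodendrocyte migration distance, normalized to radial glia migration, was measured from imaged O4 staining.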

[15] = IUF_NPC2a_radial_glia_migration_120hr: Leibniz Research Institute for Environmental Medicine (IUF) 120-hour Neural Progenitor Cell Migration Assay for Radial Glia Migration (NPC2a) (AID 2284298)
Method in brief: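 Exposure of 0.3 mm primary hNPC spheres runs day 0 to 120 h with a half-volume medium change at day 3. Fixed cells get Hoechst staining; high-content analysis of nuclear positions yields radial glia migration distance per well, compared against DMSO controls.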

[16] = IUF_NPC2a_radial_glia_migration_72hr: Leibniz Research Institute for Environmental Medicine (IUF) 72-hour Neural Progenitor Cell Migration Assay for Radial Glia Migration (NPC2a) (AID 2284299)
Method in brief: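 Human fetal neural progenitor spheres (0.3 mm) plated on poly-D-lysine/laminin in N2 differentiation medium and exposed from day 0 at 7 concentrations; radial glia migration distance from sphere edge measured at 72 h on brightfield images, mean of four directions, vs DMSO.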

[17] = IUF_NPC2b_neuronal_migration_120hr: Leibniz Research Institute for Environmental Medicine (IUF) 120-hour Neural Progenitor Cell Migration Assay for Neuron Migration (NPC2b) (AID 2284300)
Method in brief: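 Fetal human NPC spheres migrate on PDL/laminin during 120 h compound treatment; neuronal migration distance, glia-normalized, scored versus DMSO control.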

[18] = IUF_NPC3_neuronal_differentiation_120hr: Leibniz Research Institute for Environmental Medicine (IUF) 120-hour Neuronal Differentiation Assay (NPC3) (AID 2284301)
Method in brief: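 Human fetal (GW 16-19) neural progenitor spheres (0.3 mm) plated on poly-D-lysine/laminin in N2 differentiation medium, exposed 120 h at 37C with half-medium renewal day 3; 7 concentrations. TUBB3+ cells as % of Hoechst nuclei, CNN-identified; DMSO baseline.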

[19] = IUF_NPC4_neurite_area_120hr: Leibniz Research Institute for Environmental Medicine (IUF) 120-hour Neuronal Morphology Assay for Neurite Area (NPC4) (AID 2284305; active = hit-call score of the fitted dose curve at least 0.9, where 1 is the maximum)
Method in brief: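 Human fetal neural progenitor spheres (0.3 mm) plated on poly-D-lysine/laminin in N2 differentiation medium, exposed 120 h (7 concentrations, DMSO ≤0.1%, half-medium refresh day 3). Fixed, TUBB3 immunostained; mean neurite area per neuron by Omnisphero skeletonization.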

[20] = IUF_NPC2-5_cytotoxicity_72hr: Cytotoxicity Assessment at 72 hours in the Leibniz Research Institute for Environmental Medicine (IUF) Neural Progenitor Cell Migration and Differentiation Assay for Cytotoxicity (NPC2-5) (AID 2284306; active = hit-call score of the fitted dose curve at least 0.9, where 1 is the maximum;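 also: LDH release into supernatant measured by resorufin fluorescence marking membrane damage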)
Method in brief: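 Human fetal primary neural progenitor spheres (0.3 mm) plated on poly-D-lysine/laminin in N2 differentiation medium, exposed from day 0 at 37C. LDH-dependent resazurin-to-resorufin fluorescence in supernatant at 72 h; 7 concentrations, DMSO at most 0.1%.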

[21] = IUF_NPC2-5_cell_number_120hr: Cell Number Assessment at 120 hours in the Leibniz Research Institute for Environmental Medicine (IUF) Neural Progenitor Cell Migration and Differentiation Assay (NPC2-5) (AID 2284308);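 also: count of Hoechst-stained nuclei in migration zone around plated human neural progenitor spheres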
Method in brief: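 Seven-point serial dilutions plus solvent control were applied to plated 0.3 mm hNPC spheres at differentiation start, with medium half-replaced at day 3. Nuclei positive for Hoechst in the migration zone were enumerated at 120 h.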

[22] = IUF_NPC2-5_viability_120hr: Viability Assessment at 120 hours in the Leibniz Research Institute for Environmental Medicine (IUF) Neural Progenitor Cell Migration and Differentiation Assay (NPC2-5) (AID 2284312)
Method in brief: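 Human fetal neural progenitor spheres (0.3 mm) plated on poly-D-lysine/laminin in N2 differentiation medium, exposed 120 h with half-medium refresh at day 3. Viability by alamar blue resazurin fluorescence; 7 concentrations, DMSO max 0.1%.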

[23] = CCTE_Mundy_HCI_iCellGluta_NOG_NeuriteLength: CCTE's Neurite Outgrowth Assay in iCellGluta cells for Neurite Length, Mundy Lab (AID 2284318; active = hit-call score of the fitted dose curve at least 0.9, where 1 is the maximum)
Method in brief: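 Automated high-content imaging of betaIII-tubulin (Alexa Fluor-488) and Hoechst-stained cells gave neurite length, normalized to the DMSO baseline.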

[24] = IUF_NPC1_cytotoxicity_72hr: Cytotoxicity Assessment at 72 hours in the Leibniz Research Institute for Environmental Medicine (IUF) Neural Progenitor Cell Proliferation Assay (NPC1) (AID 2284332; active = hit-call score of the fitted dose curve at least 0.9, where 1 is the maximum;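 also: rising LDH signal means more cytotoxicity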)
Method in brief: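 Human fetal neural progenitor spheres (0.3 mm) in EGF/FGF proliferation medium, 37C, exposed 72 h without renewal. LDH release in supernatant read by resorufin fluorescence; gain of signal scored relative to dynamic range.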

[25] = CCTE_Mundy_HCI_iCellGluta_NOG_NeuriteCount: CCTE's Neurite Outgrowth Assay in iCellGluta cells for Neurite Count, Mundy Lab (AID 2284342; active = hit-call score of the fitted dose curve at least 0.9, where 1 is the maximum;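 also: chemical exposure about 48 hours starting 2 hours after plating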)

Measured: AC50

CC(CNC(=S)[S-])NC(=S)[S-].[Zn+2] (stereo not given)
inactive: [6] | [7] | [8] | [12] | [14] | [16] | [17] | [18] | [22] | [24]
active: [1] 31.5 µM | [2] 50 µM | [3] 50 µM | [4] 50 µM | [5] 76.9 µM | [9] 19.2 µM | [10] 22.2 µM | [11] 11.1 µM | [13] 82.3 µM | [15] 12.5 µM | [19] 39.2 µM | [20] 60.5 µM | [21] 50 µM | [23] 13 µM | [25] 21.2 µM
